# Screening results from PubChem BioAssay.
# Only some compounds are listed: those with a hit (about 4.2% of all), similar ones and a draw of the others.
# D1 potentiator – Potentiators of Human D1 Dopamine Receptor: qHTS; HEK293 TREx D1 cells, calcium flux, dopamine EC20 potentiation; 0.036% of 360,000 active; AID 504651, 2011; potentiation, % at 10 µM; in the data active means potentiation above about 30%; further: 0% is about no effect
# TRPV1 agonist – HTS Assay for Compounds that Act as Agonists of the Vanilloid Receptor 1. Transient receptor potential cation channel subfamily V member 1 (Homo sapiens), Q8NER1. TRPV1-expressing cells, Fluo-8 calcium influx, agonist mode. activation, % at 8.33 µM. 0.19% of 320,000 active. AID 540275, 2011; in the data active means activation above about 80%; inconclusive means between about 30% and that limit; further: 0% is about no effect
# Target sequence (Q8NER1 whole entry, looked up): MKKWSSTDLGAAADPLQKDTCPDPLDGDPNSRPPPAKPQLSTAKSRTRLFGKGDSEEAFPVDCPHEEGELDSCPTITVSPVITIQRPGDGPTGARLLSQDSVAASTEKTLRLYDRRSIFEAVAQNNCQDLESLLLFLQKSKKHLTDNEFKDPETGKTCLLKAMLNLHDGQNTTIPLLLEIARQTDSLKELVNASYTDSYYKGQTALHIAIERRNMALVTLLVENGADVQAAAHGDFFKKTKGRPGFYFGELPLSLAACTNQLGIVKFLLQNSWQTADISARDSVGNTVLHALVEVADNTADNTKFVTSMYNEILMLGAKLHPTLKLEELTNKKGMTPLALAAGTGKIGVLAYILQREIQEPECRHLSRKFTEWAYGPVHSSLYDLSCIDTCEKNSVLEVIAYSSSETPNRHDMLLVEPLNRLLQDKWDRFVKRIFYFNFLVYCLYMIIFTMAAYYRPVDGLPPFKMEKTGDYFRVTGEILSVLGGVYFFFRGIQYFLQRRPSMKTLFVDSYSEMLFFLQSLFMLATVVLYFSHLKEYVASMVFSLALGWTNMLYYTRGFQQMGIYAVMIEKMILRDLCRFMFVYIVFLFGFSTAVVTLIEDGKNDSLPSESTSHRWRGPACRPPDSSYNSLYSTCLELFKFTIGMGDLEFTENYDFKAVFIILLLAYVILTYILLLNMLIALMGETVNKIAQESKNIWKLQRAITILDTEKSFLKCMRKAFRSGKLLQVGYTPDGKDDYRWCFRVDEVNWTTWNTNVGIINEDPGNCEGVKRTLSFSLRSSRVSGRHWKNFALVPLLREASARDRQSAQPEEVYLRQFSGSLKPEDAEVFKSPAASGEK
#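 Cells expressing TRPV1 were dye-loaded with Fluo-8 and read kinetically: 10 s baseline, 3 min after compound (agonist portion), then 2 min after EC20 capsaicin (allosteric enhancer portion). Calcium-bound dye fluorescence at 480/520 nm.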
# TRPV1 potentiator – HTS Assay for Compounds that Act as Potentiators of the Vanilloid Receptor 1. TRPV1-expressing cells, Fluo-8 calcium influx, capsaicin EC20 potentiation. potentiation, % at 8.33 µM. 0.02% of 320,000 active. AID 540277, 2011. Transient receptor potential cation channel subfamily V member 1 (Homo sapiens), Q8NER1; in the data active means potentiation above about 80%; inconclusive means between about 30% and that limit; further: 0% is about no effect
#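 TRPV1-expressing cells were cultured overnight at 35.5C and loaded with Fluo-8 calcium dye for 40 to 90 min at room temperature. After a 10 s baseline, compound was added and calcium influx was read kinetically for 3 min (ex 480/em 520 nm).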
# D1 antagonist – Antagonist of Human D 1 Dopamine Receptor: qHTS | 3.2% of 360,000 active | D(1A) dopamine receptor (Homo sapiens), P21728 | HEK293 TREx D1 cells, calcium flux, dopamine EC80; hits give low values | activity change, negative = inhibition, % at 10 µM; in the data active means activity change below about -30%; further: on the % scale 0 is the no-effect control and ±100 the full control effect
#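 Cells carrying a force-coupled, tetracycline-inducible human D1 receptor report calcium flux. Each well gets a 10 s baseline, compound with 180 s monitoring, then an EC80 dopamine stimulus with a second 180 s kinetic read.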
# D1 agonist – Allosteric Agonists of the Human D1 Dopamine Receptor: qHTS | D(1A) dopamine receptor (Homo sapiens), P21728 | HEK293 T-REx D1 cells, calcium flux, agonist mode | activation, % at 2 µM | 1% of 360,000 active | AID 504660, 2011; in the data active means activation above about 30%; further: 0% is about no effect
#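 Inducible HEK293 T-REx D1 cells, force-coupled to calcium signalling, were plated at 4000 cells/well with tetracycline and held overnight at 30 C. After no-wash calcium dye loading, compound-evoked calcium rise over 180 s flagged agonists.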
# * hit, by the source's call; ? = inconclusive; nt = not tested or not shown.
SMILES,D1 potentiator,TRPV1 agonist,TRPV1 potentiator,D1 antagonist,D1 agonist
COc1ccccc1N1CCN(C(=O)c2cc(S(=O)(=O)N3CCC(C)CC3)cn2C)CC1,1.9,nt,nt,6.9,-0.6
CCOc1ccc(CN2C(=O)c3ccccc3Sc3ccc(C(=O)NCc4ccco4)cc32)cc1,6.0,nt,nt,11.7,8.5
Cc1c(-c2ccc(F)cc2)nc(N)c(C#N)c1-c1ccco1,1.6,-5.2,17.7,-32.9*,1.8
O=C(NCCc1ccc(Cl)cc1)c1cccs1,-0.2,81.5*,-12.9,-32.7*,0.8
C#Cc1ccc([C@@H]2C=C(C(=O)O)O[C@H](OCc3ccc(CO)cc3)C2)cc1,-5.6,7.6,-17.2,-39.1*,-3.2
CCc1ccc2n(-c3ccc(OC)cc3)c([S-])c(C(=O)Nc3cc(C)cc(C)c3)[n+]2c1,-0.7,-1.6,-4.0,13.3,1.7
O=C(NC1CCCCC1)c1ccc(Cn2c(SCc3cccc(F)c3)nc3cccnc32)cc1,0.4,nt,nt,-65.1*,0.4
COc1ccccc1/C=C/C(=O)OCC(=O)Nc1ccccc1Sc1ccccc1,0.7,5.8,?,-16.1,50.2*
CCCOC(=O)C1[C@H]2C(=O)N(C(C)c3ccc(OC)cc3)C[C@]23C=C[C@H]1O3 (stereo not given in full),-0.9,0.2,19.2,4.0,0.7
Cc1ccccc1C(=O)Nc1ccc(-c2nc3ccc(C(=O)c4ccccc4)cc3[nH]2)cc1,-5.2,-0.1,1.6,-42.3*,4.2
Fc1cccc(NC(=S)N2CCc3ccccc32)c1,-1.7,7.6,4.1,-9.7,4.8
CCOC(=O)c1c(C)oc2nc(C)nc(NCCCN3CCN(c4ccc(F)cc4)CC3)c12,0.9,nt,nt,-9.4,1.7
COc1ncnc2c1sc1nc(-c3ccccc3)c3c(c12)CCCC3,4.8,-3.1,1.9,22.6,1.8
COc1ccc(Cl)cc1S(=O)(=O)N1CCN(S(=O)(=O)c2ccc3c(c2)OCCO3)CC1,5.5,nt,nt,-7.7,3.2
Clc1ccccc1CSc1nnc(Cn2cnc3ccccc32)n1-c1ccccc1,0.1,2.9,-3.5,-82.3*,2.3
Cc1cccc(OCC(=O)Nc2ccc(-c3nc4ccccc4o3)cc2)c1C,-0.6,nt,nt,8.2,4.4
Cc1ccc(C2=NS(=O)(=O)N(C)C(C(=O)NC(C)c3ccccc3)=C2)cc1 (stereo not given),-6.0,11.5,-14.6,-43.4*,3.5
Cc1ccc(S(=O)(=O)Nc2cc(=O)[nH]c(SCc3ccccc3Cl)n2)cc1,-7.8,3.8,-5.9,-31.5*,12.4
Fc1cccc(Cl)c1CNc1ccc(N2CCCC2)cc1,6.8,-0.9,5.9,-4.7,-0.9
Cc1ccc(S(=O)(=O)NCCc2nnc3ccc(SCC(=O)Nc4c(C)cc(C)cc4C)nn23)cc1,1.3,nt,nt,5.1,-1.5
O=C(CNC(=O)c1ccc(Cl)cc1)OCc1cc(=O)n2nc(C3CCCCC3)sc2n1,-4.0,nt,nt,-6.5,6.6
CCc1nn2c(=O)cc(COC(=O)c3cccc(NC(=O)CCc4ccccc4)c3)nc2s1,-0.4,nt,nt,3.4,-2.0
CN1CCN(C(=O)CSc2nnc(COc3ccccc3)o2)CC1,0.5,-1.7,1.6,-1.1,3.8
Cc1ccc(CNC(=O)c2cc3c(=O)n4cccc(C)c4nc3s2)cc1,0.7,nt,nt,-7.0,1.2
CCN(C(=O)COC(=O)c1c(C)nsc1NC)c1ccccc1,nt,11.5,-10.5,-2.7,30.9*
SMILES,D1 potentiator,TRPV1 agonist,TRPV1 potentiator,D1 antagonist,D1 agonist
Cc1ccc(-n2ncc3c(N4CCN(C)CC4)ncnc32)cc1Cl,-1.6,nt,nt,-20.9,13.2
Cc1ccc2c(=O)cc(C(=O)Nc3sc4c(c3C(=O)NCc3ccco3)CCCC4)oc2c1C,0.1,nt,nt,-15.3,1.9
COc1ccc(CCNc2ncnc3sccc23)cc1OC,-3.4,8.8,-7.4,-38.5*,24.7
CCOC(=O)c1cccc(NC(=O)CCc2nc(-c3ccccc3F)no2)c1,-2.1,1.8,2.2,0.8,10.4
CC(C)CN1C2CCCC1CC(NC(=O)c1ccc([N+](=O)[O-])cc1)C2 (stereo not given),-8.8,-1.0,6.6,-48.1*,0.6
Cn1nc(C(F)(F)F)c2cc(C(=O)Nc3ccc(F)cc3)sc21,-4.8,?,-26.1,2.4,4.0
Cc1cc2nc(-c3ccc(OCc4ccccc4C)cc3)cc(C(F)(F)F)n2n1,-3.4,nt,nt,-0.1,-0.6
Cc1ccc(-c2noc(CCC(=O)NCCCN3CCN(c4ccc(F)cc4)CC3)n2)cc1,-14.0,3.3,6.9,-82.5*,24.8
OCCN1CCN(CCCN2c3ccccc3Sc3ccc(C(F)(F)F)cc32)CC1,nt,6.8,-11.5,-106.3*,37.9*
COc1cccc(-c2cc(C(F)(F)F)c3c(N)c(C#N)sc3n2)c1,16.9,3.0,-0.8,-9.3,34.3*
Nc1c(C(=O)NCc2ccc3c(c2)OCO3)nnn1Cc1ccc(Br)cc1,3.6,8.6,7.4,-3.5,31.5*
Cc1onc(-c2c(Cl)cccc2Cl)c1C(=O)N1CCCc2ccccc21,1.0,-2.2,-5.5,18.2,139.0*
Cc1nc(N2CCOCC2)c2c(C(=O)N3CCN(c4ccccc4F)CC3)c(C)oc2n1,13.9,nt,nt,-1.6,-0.4
O=c1c2cnn(-c3ccccc3)c2ncn1Cc1cccnc1,-2.8,12.7,-14.4,0.9,1.7
COc1ccccc1N(CC(=O)N1CCC(C)CC1)S(=O)(=O)c1ccc(C)cc1,-1.6,nt,nt,6.5,5.9
COc1ccc(NS(=O)(=O)c2ccc3c(c2)CCN3C(=O)CCC(=O)O)cc1Cl,-3.0,nt,nt,-5.5,-0.1
CC(=O)c1ccc(OCC(=O)c2cc(C)n(-c3ccc4c(c3)OCO4)c2C)cc1,-5.1,?,-8.6,-44.4*,12.5
COc1ccc2[nH]c3c(c2c1)CCN1C(=O)N([C@@H](C)C(=O)NCCc2ccc(F)cc2)C(=O)[C@]31C,-6.5,-1.7,-10.1,-85.2*,1.0
CCCCNc1cc(C)nc(NCc2ccccc2)n1,-10.3,2.0,-12.5,-51.6*,61.3*
Cc1ccc(NC(=O)C(Cc2ccccc2)n2cccc2)c(C)c1 (stereo not given),-4.1,nt,nt,1.9,4.3
COc1ccc2cc(C(=O)N3CCN(Cc4ccc5c(c4)OCO5)CC3)[nH]c2c1,-5.5,12.8,-2.1,9.8,32.7*
Cc1ccc2c(c1)N(Cc1ccncc1)C(=O)C(C)O2 (stereo not given),-10.1,17.3,-3.4,-34.1*,2.4
